Where “and” joins values, the source holds several entries; their conditions need not be identical. Equal entries are not always repeated.
Legend:
Assay in all cases: thermal shift delta Tm vs DMSO control; higher = stronger stabilization (binding)
Settings in all cases: 12.5 µM; protein concentration 2 µM
[1] = tested on: LOC_OS04G57630-cb004
Outline: (§1)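 Purified, E. coli-expressed rice kinase domain constructs were tested by differential scanning fluorimetry in 96-well plates: 19.5 μl of 2 μM kinase in 100 mM potassium phosphate pH 7.5, 150 mM NaCl, 10% glycerol, 5 × SYPRO Orange, plus compound in DMSO. Fluorescence was read from 25°C to 95°C at 0.05°C/s. Melting temperatures came from Boltzmann fits, and the shift is the triplicate mean relative to protein with DMSO alone.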

[2] = tested on: LOC_OS05G07850-cb002
Outline: as §1

[3] = tested on: LOC_OS05G16824-cb004
Outline: as §1

[4] = tested on: LOC_OS05G28520-cb001
Outline: as §1

[5] = tested on: LOC_OS05G30820-cb001
Outline: as §1

[6] = tested on: LOC_OS05G43570-cb004
Outline: as §1

[7] = tested on: LOC_OS06G16330-cb003
Chain of LOC_OS06G16330-cb003 (as listed by the source): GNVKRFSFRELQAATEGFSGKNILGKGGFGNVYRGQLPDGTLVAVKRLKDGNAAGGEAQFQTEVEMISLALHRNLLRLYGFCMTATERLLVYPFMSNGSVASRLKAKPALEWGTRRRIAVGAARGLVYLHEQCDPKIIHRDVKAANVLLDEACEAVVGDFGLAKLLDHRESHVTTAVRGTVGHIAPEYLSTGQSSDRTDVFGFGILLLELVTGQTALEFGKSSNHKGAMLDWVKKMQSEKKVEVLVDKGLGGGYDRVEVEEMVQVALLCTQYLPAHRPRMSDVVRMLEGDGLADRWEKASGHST
Outline: as §1

[8] = tested on: T1, LOC_OS06G22820-cb001
T1 sequence (whole entry): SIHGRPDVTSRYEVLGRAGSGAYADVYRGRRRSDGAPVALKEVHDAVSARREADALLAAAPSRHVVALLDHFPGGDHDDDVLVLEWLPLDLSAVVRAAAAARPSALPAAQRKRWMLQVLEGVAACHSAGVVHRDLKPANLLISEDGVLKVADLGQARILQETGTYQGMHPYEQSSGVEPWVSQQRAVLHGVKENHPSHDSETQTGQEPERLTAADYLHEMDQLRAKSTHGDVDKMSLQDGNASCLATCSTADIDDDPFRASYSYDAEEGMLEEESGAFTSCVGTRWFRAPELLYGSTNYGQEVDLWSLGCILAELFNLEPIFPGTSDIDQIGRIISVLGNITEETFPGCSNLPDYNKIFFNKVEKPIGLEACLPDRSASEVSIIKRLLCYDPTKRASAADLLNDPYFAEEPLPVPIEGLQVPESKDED
Outline: as §1

[9] = tested on: LOC_OS07G06570-cb004
Outline: as §1

[10] = tested on: LOC_OS07G07230-cb001
Outline: as §1

SMILES | thermal shift delta Tm [1] | thermal shift delta Tm [2] | thermal shift delta Tm [3] | thermal shift delta Tm [4] | thermal shift delta Tm [5] | thermal shift delta Tm [6] | thermal shift delta Tm [7] | thermal shift delta Tm [8] | thermal shift delta Tm [9] | thermal shift delta Tm [10]
COc1cc2nccc(Oc3ccc(NC(=O)C4(C(=O)Nc5ccc(F)cc5)CC4)cc3)c2cc1OC | 2.62 °C | 12.8 °C | 3.14 °C | 7.75 °C | 0.54 °C | 0.51 °C | 5.17 °C | 1.2 °C | 0.82 °C | 0.35 °C
O=C(NCCO)c1cccc(-c2cc(Nc3ccc(OC(F)(F)F)cc3)ncn2)c1 | -0.03 °C | 1.54 °C | 0.97 °C | -0.03 °C | 0.29 °C | 0.15 °C | 1.76 °C | 0.84 °C | 0.21 °C | -0.33 °C
C[C@@H](N)[C@H]1CC[C@H](C(=O)Nc2ccncc2)CC1 | 0.06 °C | 0.75 °C | 1.53 °C | 0.81 °C | 0.41 °C | 0.43 °C | 0.4 °C | 0.94 °C | 0.98 °C | 0.08 °C
COc1cc2ncnc(Nc3ccc(F)c(Cl)c3)c2cc1NC(=O)/C=C/CN1CCCCC1 | 0.99 °C | 0.3 °C | -1.53 °C | 1.09 °C | 0.67 °C | 1.72 °C | 0.01 °C | 1.31 °C | 1.37 °C | 0.21 °C
Nc1cc(C(F)(F)F)c(-c2cc(N3CCOCC3)nc(N3CCOCC3)n2)cn1 [Buparlisib (BKM120, NVP-BKM120)] | 0.52 °C | 0.95 °C | -3.32 °C | 0.28 °C | 0.66 °C | 0.71 °C | 0.02 °C | 0.75 °C | 0.64 °C | -0.59 °C
Cc1ccc(NC(=O)Nc2cc(C(F)(F)F)ccc2F)cc1Nc1ccc2c(c1)NC(=O)/C2=C\c1ccc[nH]1 | 0.83 °C | 1.9 °C | 2.11 °C | 0.81 °C | 0.73 °C | 1.98 °C | 1.54 °C | 1.12 °C | -0.24 °C | 1.34 °C
COc1ccc(-c2cc3nccn3c(Nc3ncccc3C(N)=O)n2)cc1OC | 1.09 °C | 10.1 °C | -0.07 °C | 0.66 °C | 0.59 °C | 0.69 °C | 4.18 °C | 0.82 °C | 0.73 °C | 0.38 °C
COc1cccc2cc(-c3nc([C@H]4CC[C@H](C(=O)O)CC4)n4ncnc(N)c34)[nH]c12 | 0.17 °C | 3.87 °C | -4.58 °C | 0.34 °C | 0.73 °C | 0.5 °C | -0.07 °C | 0.66 °C | 0.52 °C | 0.08 °C
O=C(NOCC1CC1)c1ccc(F)c(F)c1Nc1ccc(I)cc1Cl | 0.14 °C | 1.54 °C | 2.02 °C | 1.8 °C | 0.63 °C | 1.06 °C | 0.69 °C | 1.27 °C | 1.57 °C | 0.31 °C
CN(C)Cc1cccc(N=C(c2ccccc2)c2c(O)[nH]c3cc(C(=O)N(C)C)ccc23)c1 | 0.46 °C | 5.73 °C | 3.8 °C | -0.08 °C | 0.49 °C | 0.76 °C | 0.77 °C | 0.98 °C | 0.59 °C | -0.37 °C
CC(C)=CC[C@@H](O)C1=CC(=O)c2c(O)ccc(O)c2C1=O [Shikonin] | -1.93 °C | -1.47 °C | -0.18 °C | 1.58 °C | 0.18 °C | 0.09 °C | -1.68 °C | -0.26 °C | 7.3 °C | 0.21 °C
CNc1nc(Nc2cn(C(C)(C)C#N)nc2C)ncc1C(F)(F)F | 0.21 °C | 3.12 °C | 1.76 °C | 0.47 °C | 0.36 °C | 0.56 °C | 0.81 °C | 0.4 °C | 0.68 °C | -0.13 °C
COc1ccc(S(=O)(=O)N(C(C)=O)c2ccccc2/C=C/c2cc[n+]([O-])cc2)cc1 | 0.43 °C | 0.92 °C | -6.15 °C | 0.67 °C | 0.66 °C | 0.45 °C | 0.41 °C | 0.58 °C | 1.06 °C | 0.31 °C
Cc1ccc(NC(=O)c2ccc(CN3CC[C@H](N(C)C)C3)c(C(F)(F)F)c2)cc1Nc1nccc(-c2cncnc2)n1 [Bafetinib (INNO-406)] | 0.08 °C | 0.37 °C | -2.81 °C | 1.08 °C | 0.77 °C | 0.5 °C | -0.31 °C | 0.4 °C | 1.66 °C | 0.62 °C
COc1ccc(-c2cc3c(C)nc(N)nc3n([C@H]3CC[C@H](OCCO)CC3)c2=O)cn1 | 0.78 °C | 0.06 °C | -1.05 °C | 0.57 °C | 0.75 °C | 0.65 °C | -0.03 °C | 0.69 °C | 1.04 °C | 0.01 °C
C=CC(=O)Nc1cc(Nc2nccc(-c3cn(C)c4ccccc34)n2)c(OC)cc1N(C)CCN(C)C [Osimertinib (AZD9291)] | 0.2 °C | 13.5 °C | -1.95 °C | 0.53 °C | 0.54 °C | 0.3 °C | 5.5 °C | 0.25 °C | 1.03 °C | 0.47 °C
COCCOc1cnc2ccn([C@H](C)c3nnc4c(F)cc(-c5cnn(C)c5)cn34)c(=O)c2c1 | 0.33 °C | 0.47 °C | -0.61 °C | 0.19 °C | 0.72 °C | 0.35 °C | 2.3 °C | 0.29 °C | 1.07 °C | 0.81 °C
C=CC(=O)N1CC[C@@H](Oc2nc(Nc3ccc(N4CCC(N5CCN(C)CC5)CC4)cc3)c(C(N)=O)nc2CC)C1 [Naquotinib(ASP8273)] | 3.28 °C | 13.1 °C | 11.6 °C | 1.04 °C | 0.55 °C | 0.27 °C | 10 °C | 0.25 °C | 1.6 °C | 0.69 °C
COc1ccc(COc2ccc(Cc3cnc(N)nc3N)cc2OC)cc1 | 0.05 °C | 0.49 °C | -1.41 °C | 0.33 °C | 0.26 °C | 0.4 °C | 1.65 °C | 0.41 °C | 0.82 °C | -0.38 °C
C[C@@H]1CCN(C(=O)CC#N)C[C@@H]1N(C)c1ncnc2[nH]ccc12 | -0.1 °C and 0.49 °C | 2.97 °C and 3.63 °C | -1.07 °C and 0.7 °C | 0.03 °C and 0.86 °C | 0.42 °C and 0.38 °C | 0.33 °C and 0.16 °C | 0.7 °C and 0.62 °C | 0.46 °C and 1.08 °C | 0.55 °C and 1.39 °C | 0.32 °C and -0.21 °C

From the supplement of paper PMC9694430
